Source: PubChem BioAssay
Activity calls are given as the source filed them.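 The calls were made as follows, unless noted: active = inhibition above 20% together with a positive visual image hit; inconclusive = visual image hit but inhibition not above 20%; inactive = no visual image hit.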

How the values were obtained:
[1] = inhibitors of TNFa-induced NFkB p65 translocation, primary screen, imaging, HUVEC, MLSMR starter and 10KST1 sets (AID 438); conditions: HUVEC TNFa-induced p65 nuclear translocation; cell count: measured here: nuclei count (cytotoxicity indicator), at 2.08 µM; inhibition: at 2 µM, stronger effect = higher value, 0% TNFa-plus-vehicle, 100% no-TNFa wells;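 also: compound added about 3h40 before a 20 min TNFalpha stimulation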;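 as to inhibition: signal is the nuclear over cytoplasmic p65 intensity ratio per well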
[2] = reduction of polyQ htt aggregates in cells – imaging, exon1htt(103Q)mCFP cells, high-content imaging, primary screen (AID 483;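 active = visual image review flags a hit and inhibition of aggregation exceeds 20%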;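 also: compound exposure lasted 3 days before fixation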;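 as to nuclei count: percent of the per-plate median nuclei count of sample wells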); conditions: exon1htt(103Q)mCFP cell line, aggregate imaging, at 2 µM; inhibition of aggregation: stronger effect = higher value; nuclei count: measured here: cell count, toxicity
[3] = endothelial E-selectin expression blockers – imaging, HUVEC, immunofluorescence, MLSMR starter and 10KST1 sets, primary screen (AID 487;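 active = visually confirmed hit in the image check and inhibition above 20%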;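 as to inhibition: signal is fraction of cell area covered by stained E-selectin grains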;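 as to nuclei count: 100% = median nuclei count of all wells on the same plate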); conditions: HUVEC TNFalpha-induced E-selectin immunofluorescence imaging, at 2 µM; inhibition: stronger effect = higher value; nuclei count: measured here: cell number, toxicity
[4] = molecular target: Voltage-gated potassium channel subunit beta-2 (Rattus norvegicus) (UniProt P62483); assay: inhibitors of rat Kvbeta2 reductase activity – biochemical, NADPH fluorescence, primary screen (AID 622;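 active = fluorescence slope higher than the sample average by over 3 SD, cut at about -0.22 in these data, passing the limit was not always enough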;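 also: slope of raw intensity against log time taken from 70 to 1610 s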); conditions: recombinant KvBeta, 4-cyanobenzaldehyde reduction, at 10 µM, stronger effect = higher value
Sequence of Voltage-gated potassium channel subunit beta-2 (Rattus norvegicus) (P62483 whole entry, looked up): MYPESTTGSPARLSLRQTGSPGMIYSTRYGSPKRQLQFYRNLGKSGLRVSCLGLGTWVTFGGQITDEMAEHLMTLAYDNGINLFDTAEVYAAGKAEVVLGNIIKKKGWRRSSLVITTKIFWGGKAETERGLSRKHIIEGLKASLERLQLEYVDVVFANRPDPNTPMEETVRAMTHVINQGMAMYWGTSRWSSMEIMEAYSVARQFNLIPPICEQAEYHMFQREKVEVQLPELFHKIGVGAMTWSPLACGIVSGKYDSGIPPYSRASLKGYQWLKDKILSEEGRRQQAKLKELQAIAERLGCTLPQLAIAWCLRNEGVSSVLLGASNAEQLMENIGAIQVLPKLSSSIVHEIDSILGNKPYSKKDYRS

[5] = molecular target: Voltage-gated potassium channel subunit beta-2 (Rattus norvegicus) (UniProt P62483); assay: enhancers of rat Kvbeta2 NADPH turnover – biochemical, NADPH fluorescence, primary screen (AID 623;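 active = NADPH fluorescence slope more negative than the mean of all samples by about 3 SD, 99.7% confidence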;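 also: fluorescence intensity change per second fitted from 20 to 320 s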); conditions: Recombinant KvBeta, NADPH fluorescence decrease slope, 10 min; at 10 µM; stronger effect = lower value
[6] = molecular target: Alpha-2C adrenergic receptor (Homo sapiens) (UniProt P18825); assay: compounds altering alpha2C-coupled GIRK flux – cell-based, HEK293 alpha2C/GIRK1/2, thallium flux, primary screen (AID 624;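 active = fluorescence slope after compound addition differing from the mean of all screened samples at 99.7% confidence, in either direction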;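 also: slope of fluorescence ratio to pre-addition baseline per second over 15 to 24 s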); conditions: thallium flux BTC fluorescence, at 10 µM, actives lie on both sides
Sequence of Alpha-2C adrenergic receptor (Homo sapiens) (P18825 whole entry, looked up): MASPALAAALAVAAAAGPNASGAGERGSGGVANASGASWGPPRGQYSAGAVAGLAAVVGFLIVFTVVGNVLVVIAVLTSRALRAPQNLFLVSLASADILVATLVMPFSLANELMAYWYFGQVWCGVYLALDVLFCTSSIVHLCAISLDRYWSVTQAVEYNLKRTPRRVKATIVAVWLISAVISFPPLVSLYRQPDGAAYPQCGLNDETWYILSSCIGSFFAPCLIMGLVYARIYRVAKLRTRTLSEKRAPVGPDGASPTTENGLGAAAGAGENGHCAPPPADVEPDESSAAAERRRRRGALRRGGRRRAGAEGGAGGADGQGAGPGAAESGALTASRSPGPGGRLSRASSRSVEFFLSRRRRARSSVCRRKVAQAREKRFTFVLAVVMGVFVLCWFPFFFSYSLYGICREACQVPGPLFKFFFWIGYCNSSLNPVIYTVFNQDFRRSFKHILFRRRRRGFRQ

[7] = blockers of RIG-like receptor reporter activation – cell-based, Sendai virus stimulus, luciferase, 10K MLSCN set, TLR/RLR signaling modifier project, primary screen (AID 602276;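 active = inhibition at or above 50% at 10 µM; inactive = inhibition below 50%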;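 also: firefly luciferase from ISG56 promoter only with Renilla not read in this screen; 0% = Sendai virus plus DMSO and 100% = medium plus DMSO without virus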); conditions: HEK293 RL24 IRF3 luciferase reporter, at 10 µM, stronger effect = higher value
[8] = TLR3 IRF3 reporter activation blockers – cell-based, poly I:C stimulus, luciferase, 10K MLSCN set, primary screen (AID 602277;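 active = inhibition of the reporter signal at or above 50%; inactive = inhibition below 50%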); conditions: HEK293-TLR3 RL24 IRF3 luciferase reporter, at 10 µM, stronger effect = higher value

Row | Structure (SMILES) | cell count [1] | inhibition [1] | inhibition of aggregation [2] | nuclei count [2] [%] | inhibition [3] | nuclei count [3] [%] | fluorescence slope [4] | NADPH fluorescence slope [5] | slope [6] | inhibition [7] | inhibition [8]
1 | Nc1nc(SCc2ccc(Cl)cc2Cl)n[nH]1 | 352 | -1.7% (inactive) | -21.4% (inactive) | 97.6 | -161% (inactive) | 124 | -0.387 (inactive) | -4.5e-05 (inactive) | 0.00474 (inactive) | -12% (inactive) | -30.1% (inactive)
2 | Cn1c2ccccc2c2ncn(CCCN3CCOCC3)c(=O)c21 | 715 | -0.6% (inactive) | -15.1% (inactive) | 94 | 5.6% (inactive) | 113 | -0.383 (inactive) | 2e-05 (inactive) | 0.00539 (inactive) | 5.16% (inactive) | 23.7% (inactive)
3 | COc1ccc(C2(C(=O)N3CCCC3)CCOCC2)cc1OC | 352 | 5.5% (inactive) | -9.9% (inactive) | 97.5 | 30.4% (inactive) | 111 | -0.341 (inactive) | -1.4e-05 (inactive) | 0.00553 (inactive) | 2.28% (inactive) | 15.1% (inactive)
4 | CCOC(=O)c1ccc2nc(C)c3c(c2c1)OC(C)C3 (stereo not drawn) | 308 | -13% (inactive) | 1.1% (inactive) | 94.2 | 9% (inactive) | 122 | -0.349 (inactive) | 1.7e-05 (inactive) | 0.00348 (inactive) | -5.44% (inactive) | 20.2% (inactive)
5 | Fc1ccc(-c2ccc(-c3nn4c(-c5ccco5)nnc4s3)o2)cc1 | 243 | -2.4% (inactive) | 1.7% (inactive) | 92.7 | -25.8% (inactive) | 101 | -0.394 (inactive) | -3e-05 (inactive) | 0.00935 (inactive) | -5.55% (inactive) | -13.1% (inactive)
6 | C=CCSC1=C(C#N)C(c2ccccc2C)CC(=O)N1 (stereo not drawn) | 556 | 2.1% (inactive) | -12.2% (inactive) | 94 | -48.8% (inactive) | 174 | -0.601 (inactive) | -1.1e-05 (inactive) | 0.00492 (inactive) | -5.91% (inactive) | -13.9% (inactive)
7 | Cc1ccc(NC2=NC3(CCCCC3)N=C(N)N2)c(C)c1 | 530 | -4.7% (inactive) | 4.5% (inactive) | 76.2 | -59.7% (inactive) | 99.3 | -0.598 (inactive) | -4.3e-05 (inactive) | 0.00486 (inactive) | -10.3% (inactive) | 8.58% (inactive)
8 | CCC1SC2=NC(C)=C(C(=O)OC)C(c3ccc(C)cc3)N2C1=O (stereo not drawn) | 562 | -11.1% (inactive) | -9.6% (inactive) | 111 | -57.6% (inactive) | 103 | -0.591 (inactive) | -6.5e-05 (inactive) | 0.0061 (inactive) | -10.4% (inactive) | -17.2% (inactive)
9 | COc1ccc(C(=O)N2CCN(C(=O)c3ccco3)CC2)cc1OC | 546 | -3.9% (inactive) | -2.2% (inactive) | 108 | -184% (inactive) | 199 | -0.401 (inactive) | -3.4e-05 (inactive) | 0.00558 (inactive) | 13.2% (inactive) | 13.7% (inactive)
10 | Cc1ccc(-c2noc(CN3CCN(c4ccccc4F)CC3)n2)cc1 | 468 | -2.6% (inactive) | -0.3% (inactive) | 84.1 | -30.6% (inactive) | 101 | -0.556 (inactive) | -3.7e-05 (inactive) | 0.00746 (inactive) | 14.7% (inactive) | 39% (inactive)
11 | COc1ccc(C(=O)NCCn2ccc3ccccc32)c(OC)c1 | 280 | -2.5% (inactive) | 0.8% (inactive) | 80.1 | -40.8% (inactive) | 95.6 | -0.608 (inactive) | 6.8e-06 (inactive) | 0.00591 (inactive) | 1.44% (inactive) | -24.1% (inactive)
12 | O=C(CN1CCN(c2nc(-c3ccc(F)cc3)cs2)CC1)NCc1ccc2c(c1)OCO2 | 491 | 9.9% (inactive) | 5.2% (inactive) | 108 | -34.5% (inactive) | 107 | -0.582 (inactive) | -2.2e-05 (inactive) | 0.00522 (inactive) | 16.7% (inactive) | 17.8% (inactive)
13 | O=C(Nc1ccccc1N1CCCCC1)c1ncoc1-c1ccc(F)cc1 | 426 | -1.8% (inactive) | -0.9% (inactive) | 87.1 | -180% (inactive) | 122 | -0.424 (inactive) | 4.4e-06 (inactive) | 0.00948 (inactive) | -3.24% (inactive) | -51.9% (inactive)
14 | CCOC(=O)N1CCN(C(=O)CSc2nnc(Cc3ccccc3)o2)CC1 | 645 | -6.9% (inactive) | 10.1% (inactive) | 123 | -53.8% (inactive) | 102 | -0.525 (inactive) | -3.6e-05 (inactive) | 0.00629 (inactive) | 2.23% (inactive) | 10.9% (inactive)
15 | Cc1ccc2[nH]c(=O)c3cc(C(=O)NCCN4CCN(C)CC4)sc3c2c1 | 526 | -0.5% (inactive) | 2.4% (inactive) | 60 | -14.1% (inactive) | 116 | -0.229 (active) | -4.2e-06 (inactive) | 0.00573 (inactive) | 10.4% (inactive) | 90.4% (active)
16 | O=C(NCCc1ccccn1)c1ccc(COc2ccccc2)o1 | 450 | -26.3% (inactive) | 8.3% (inactive) | 93.3 | -39.9% (inactive) | 156 | -0.449 (inactive) | -4.6e-05 (inactive) | 0.00624 (inactive) | 3.41% (inactive) | -2.41% (inactive)
17 | CCN(CC)C(=O)C1=C(C)Nc2nnnn2C1c1cccnc1 (stereo not drawn) | 346 | 9.3% (inactive) | 11.2% (inactive) | 102 | -55.9% (inactive) | 109 | -0.567 (inactive) | 1.1e-05 (inactive) | 0.0059 (inactive) | 11.8% (inactive) | 16.8% (inactive)
18 | O=C(O)CCC(=O)c1c[nH]c2ccccc12 | 458 | 0.5% (inactive) | 20% (inactive) | 103 | -43.2% (inactive) | 105 | -0.457 (inactive) | 9.9e-05 (inactive) | 0.00973 (inactive) | -16.3% (inactive) | 8.52% (inactive)
19 | COc1ccc(OC)c(C(=O)COC(=O)c2cc(C)oc2C)c1 | 747 | -9.6% (inactive) | 38.1% (inactive) | 103 | -2.3% (inactive) | 114 | -0.361 (inactive) | 2.4e-05 (inactive) | 0.00558 (inactive) | 6.43% (inactive) | -0.082% (inactive)
20 | CC1CCN(CCc2nc3cc(NS(=O)(=O)c4ccc(F)cc4)ccc3n2C)CC1 | 392 | 6.1% (inactive) | 13.2% (inactive) | 97.6 | -31.1% (inactive) | 106 | -0.5 (inactive) | -3.1e-05 (inactive) | 0.00517 (inactive) | 5.27% (inactive) | 16% (inactive)
21 | Cc1onc(-c2c(Cl)cccc2Cl)c1C(=O)N1CCc2ccccc21 | 696 | -5.8% (inactive) | -0.7% (inactive) | 93.6 | -30.8% (inactive) | 92.5 | -0.47 (inactive) | -3.1e-05 (inactive) | 0.00899 (inactive) | 23.7% (inactive) | 23.2% (inactive)
22 | O=C(Nc1cccc(C(F)(F)F)c1)c1ccco1 | 580 | -5.4% (inactive) | 4.3% (inactive) | 113 | -33.8% (inactive) | 99.3 | -0.617 (inactive) | -5.6e-05 (inactive) | 0.00406 (inactive) | -7.21% (inactive) | -42.6% (inactive)
23 | CC(C)(C)Cc1nc(-c2ccccn2)no1 | 379 | 0.8% (inactive) | -13.5% (inactive) | 109 | -71.1% (inactive) | 115 | -0.44 (inactive) | -2.3e-05 (inactive) | 0.00439 (inactive) | -5.86% (inactive) | -18.2% (inactive)
24 | COC(=O)CCSCc1cn2cc(Cl)ccc2n1 | 373 | 2.8% (inactive) | -26.9% (inactive) | 103 | -85.2% (inactive) | 112 | -0.509 (inactive) | -1.7e-05 (inactive) | 0.00629 (inactive) | 18.6% (inactive) | 56.9% (active)
25 | CCOC(=O)N1CCN(C(=O)c2n[nH]c(=O)c3ccccc23)CC1 | 515 | -9.4% (inactive) | -7.2% (inactive) | 107 | -37.5% (inactive) | 80.9 | -0.591 (inactive) | -2.8e-05 (inactive) | 0.00361 (inactive) | -11.6% (inactive) | -3.48% (inactive)
26 | CCCC(=O)Nc1ccc2oc(-c3cccnc3)nc2c1 | 330 | -1.1% (inactive) | 18.2% (inactive) | 82.7 | -1.9% (inactive) | 62.2 | -0.332 (inactive) | -1.1e-05 (inactive) | 0.00331 (inactive) | -23.4% (inactive) | -96.1% (inactive)
27 | Cc1ccc2c(c1)N(CC(=O)N1CCCCC1c1cccnc1)C(=O)CO2 (stereo not drawn) | 442 | 2.2% (inactive) | 4.1% (inactive) | 104 | -48.3% (inactive) | 104 | -0.345 (inactive) | -6.9e-05 (inactive) | 0.0057 (inactive) | -2.12% (inactive) | 17.4% (inactive)
28 | Cc1ccc(-c2noc(COc3ccccc3C)n2)cc1 | 607 | -7.8% (inactive) | 12.3% (inactive) | 110 | 35.1% (inactive) | 129 | -0.484 (inactive) | 1.6e-05 (inactive) | 0.0049 (inactive) | -24.5% (inactive) | -88.2% (inactive)
